This is one part of the list. Entries that show only a call come without a potency. Records with an inconclusive call do not appear. The source made the active and inactive calls. Calls follow the shape of the full dose curve.
biological target: Polyprotein P1234 (Chikungunya virus (strain S27-African prototype)) (UniProt Q8JUX6); assay: Secondary cell base assay for inhibitors of NSP2Pro Chikungunya virus (CHIKV) (AID 1964100); conditions: cell-based CHIKV nsP2 protease reporter assay; series mostly up to 51.1 µM; also: nearly all actives have a fitted effect of over 70% in size
Description: PI: Natalia J. Martinez Ph.D.
National Center for Advancing Translational Sciences (NCATS),
National Institute of Health (NIH), Rockville, Maryland
Chikungunya virus (CHIKV) is a mosquito-borne RNA virus that has emerged as one of the most important global arboviral threats in the last decade. Although the first CHIKV vaccine has recently been FDA approved for use in healthy adults at increased risk, to date, there are no available antiviral drugs for CHIKV infection. CHIKV nsP2 protease plays a crucial role in the processing of the viral polypeptide precursor to release enzymes required for viral replication, thus making it a promising drug target for antiviral discovery. Here, we established a high-throughput pipeline to identify small molecule inhibitors of nsP2 proteolytic activity. The pipeline is composed of a suite of 1,536-well in vitro assays to support quantitative high-throughput (qHTS) screening campaigns. Specifically, we developed a fluorescence resonance energy transfer (FRET)-based assay using a fluorogenic peptide substrate encompassing an endogenous cleavage site and purified recombinant protease domain (nsP2pro). Using this assay, we interrogated ~37,000 small molecules, including those in drug repurposing libraries as well as chemically diverse and medicinal chemistry-friendly compounds. Hits were selected for follow-up validation against full-length nsP2 and an additional peptide. FRET-based 1,536-well assays for papain, hepatitis C virus NS3-4A, and human furin proteases were implemented to characterize compound selectivity. […] Novel compounds were identified to be potential nsP2 inhibitors and molecular docking analyses were performed to explain the binding mode of selected hits. In vitro antiviral activity was evaluated for a subset of compounds using a high-throughput CHIKV infection assay. To our knowledge, the pipeline presented here is unprecedented for CHIKV antiviral discovery research.
Described herein is the secondary cell-based assay using a reporter construct. Construct cloning was produced by gene synthesis (GeneScript). The Split Nluc reporter construct was cloned into the NheI/EcoRI sites of pcDNA3.1 (+). The Nterm HiBiT (86b) and Cterm LgBiT (11S) sequences of the Split Nluc reporter were separated by a flexible loop containing the nsp3/4 cleavage site ([…]) or a flexible loop without a cleavage site (12X GlySer). nsP2pro expression construct (amino acids 220-798, accession #MT933050) was cloned into the NheI/EcoRI sites of pcDNA3.1 (+) and contained a C-terminal Flag/6xHis tag. The gene synthesis of the Split Nluc reporter and West Nile Virus (WNV) NS2B/NS3 protease expression constructs was performed by Synbio Technologies. The Split Nluc reporter construct included the N-terminal HiBiT (86b) and C-terminal LgBiT (11S) sequences, separated by a loop containing the WNV NS2B/NS3 cleavage site ([…]). The WNV NS2B/NS3 protease expression construct (amino acids 1375-1693, accession #NC_009942) contained a C-terminal Flag/6xHis tag. Both constructs were cloned into the XbaI/AgeI sites of pcDNA3.4.
PROTOCOL TABLE (as described by Inglese J, Shamu CE and Guy RK. 2007)
SEQUENCE No. (e.g., 1, 2, 3, etc.); […] (e.g., Cells, Incubation, Reagent, etc.); VALUE; DESCRIPTION.
1a; Cell Transfection; Lipofectamine 2000.
1b; Cell; 4 uL; Aurora 1536-well, white, tissue culture plate.
2; Incubation; 4 hr; 37C, 5% CO2, 95% humidity.
3; Compound; 20 nL; Echo 650 Liquid Handler.
4; Incubation; overnight; 37C, 55 CO2, 95% humidity.
5; Reagent; 4 uL; Nano-Glo Luciferase assay system.
6; Centrifugation; 2 sec.
7; Detection; Luminescence; ViewLux plate reader (PerkinElmer).
NOTES (numbers refer to sequence numbers above).
1a. […]
Potency is read from the fitted curve at half-maximal effect.

| SMILES | Potency |
| --- | --- |
| C=Cc1c(C)c2cc3nc(cc4[nH]c(cc5nc(cc1[nH]2)C(C)=C5CCC(=O)O)c(CCC(=O)OC)c4C)[C@@]1(C)C3=CC=C(C(=O)OC)[C@H]1C(=O)OC | inactive |
| Cc1c(S(=O)(=O)O)oc2c1C(=O)C(=O)c1c-2ccc2c1CCCC2(C)C | inactive |
| Oc1ccc(OC2CCCCO2)cc1 (centres undefined) | inactive |
| C[C@@H]1C[C@@H](O)[C@@]23CO[C@]2(CO)C[C@@H](O)CC3[C@@]12CC(c1ccoc1)OC2=O (some centres undefined) | inactive |
| CCOc1ccc(NC(=O)c2c(NC(=O)Cc3ccccc3)sc3c2CCCCC3)cc1 | inactive |
| CCc1ccccc1NC(=O)c1cnn(-c2ccc(F)cc2)c1C1CCNCC1 | inactive |
| CCOc1ccc(N(Cc2ccccc2)C(=O)c2nc(S(C)(=O)=O)ncc2Cl)cc1 | 2.31 µM (active) |
| CCOc1ccc(NC(=O)c2c(NC(=O)Cc3ccccc3)sc3c2CCC(C)C3)cc1 (centres undefined) | inactive |
| CO[C@]1(NC(=O)CSC(F)F)C(=O)N2C(C(=O)O)=C(CSc3nnnn3CCO)CO[C@H]21 | inactive |
| CCC(C)C(=O)OC1C(C)C2(O)C(C=C(CO)CC3(O)C(=O)C(C)=CC32)C2C(C)(C)C12OC(=O)C(C)C (centres undefined) | inactive |
| Cc1cc(C)cc(NC(=O)CSc2oc(-c3ccccc3)nc2S(=O)(=O)c2ccc(Cl)cc2)c1 | inactive |
| Cc1ccc(N[S+](=O)([O-])c2cc3c(cc2N[C@@H](C)CO)NC(=O)CC3)cc1N[C@@H](C)CO | inactive |
| C[C@@H]1[C@H](O)[C@@H]2OC(=O)C3=C2[C@H](CCC3)[C@@]12C[C@@H](c1ccoc1)OC2=O | inactive |
| CC(=O)N[C@@H](C(=O)O[C@H]1CCC(C)(C)[C@@H]2CCC3=C(COC3=O)[C@@]12C)C(C)C | inactive |
| C=CC(=O)c1ccc2ccccc2c1 | inactive |
| Cn1nnnc1Sc1ncnc2n[nH]c(-c3cccc(S(C)(=O)=O)c3)c12 | 11.2 µM (active) |
| CC1=C(/C=C/C(C)=C/C=C/C(C)=C/C=C/C=C(C)/C=C/C=C(C)/C=C/C2=C(C)CCCC2(C)C)C(C)(C)CCC1 | inactive |
| C[C@@H]1O[C@@H](O[C@@H]2[C@@H](O)[C@H](OCCc3ccc(O)c(O)c3)O[C@H](CO[C@@H]3O[C@H](CO)[C@@H](O)[C@H](O)[C@H]3O)[C@H]2OC(=O)/C=C/c2ccc(O)c(O)c2)[C@H](O)[C@H](O)[C@H]1O | inactive |
| COC([CH2][Hg])CNC(=O)c1ccccc1OCC(=O)O (centres undefined) | inactive |
